In PubChem BioAssay AID743025 (Vanderbilt Specialized Chemistry Center, 2013):
Unmarked numbers belong to inactive results.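 The calls were made as follows: active = IC50 below 10 µM at human M5 in a calcium flux test, acting as a negative modulator; inactive = the rest.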

Biological target: Muscarinic acetylcholine receptor M5 (Homo sapiens) (UniProt P08912)
Test: M5 muscarinic receptor negative allosteric modulators, cell-based, single concentration, human M5 (AID 743025)
Settings: CHO-K1 hM5, ACh EC80 calcium flux, Fluo-4; at 10 µM; stronger effect = lower value

Chain of Muscarinic acetylcholine receptor M5 (Homo sapiens) (P08912 whole entry, looked up): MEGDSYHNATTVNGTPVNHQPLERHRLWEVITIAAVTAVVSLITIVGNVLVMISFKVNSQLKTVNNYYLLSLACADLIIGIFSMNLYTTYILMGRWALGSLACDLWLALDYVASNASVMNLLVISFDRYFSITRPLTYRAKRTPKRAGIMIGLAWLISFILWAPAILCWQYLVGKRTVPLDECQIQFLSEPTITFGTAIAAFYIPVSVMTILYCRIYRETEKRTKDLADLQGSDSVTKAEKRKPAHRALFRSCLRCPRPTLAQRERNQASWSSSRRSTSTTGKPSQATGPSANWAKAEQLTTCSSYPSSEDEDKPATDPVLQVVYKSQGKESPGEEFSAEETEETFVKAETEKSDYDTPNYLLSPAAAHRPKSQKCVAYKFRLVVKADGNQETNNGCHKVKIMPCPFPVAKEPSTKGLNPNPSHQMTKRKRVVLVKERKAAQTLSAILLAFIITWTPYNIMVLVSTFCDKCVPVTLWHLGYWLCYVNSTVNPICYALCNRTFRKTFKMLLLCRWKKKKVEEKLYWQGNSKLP

## O=C1c2ncccc2C2(c3ccccc3)NCCN12 (configuration not stated)
  activity remaining: 67.2%

## O=C1c2ccccc2C2(c3ccc(Cl)cc3)NCCN12 (configuration not stated)
  activity remaining: 78.7%
